Consider 5 compounds from PubChem BioAssay.

The nature of experiment [1]: small molecules captured by biotinylated probe aFSTL3 – biochemical, small-molecule microarray, fluorescence 635/667, stem cell growth factor project, primary screen (AID 1064).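 Also: measures binding of the biotinylated anti-FSTL3 antibody to printed compounds.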 Particulars: higher = more signal.
A short description of experiment [2]: binders from COS7 lysate, DM2A8 probe, primary screen, torsin A project, cell lysate, small-molecule microarray, fluorescence 635/667 (AID 1065). Particulars: higher = more signal, COS7 lysate expressing mutant human TOR1A.
Experiment [3] in a line: small molecules captured by biotinylated probe aFGF2 – biochemical, small-molecule microarray, fluorescence 635/667, stem cell growth factor project, primary screen (AID 1067).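 Also: measures binding of biotinylated aFGF2 protein to printed compounds on slides; z-score merges feature fluorescence and signal-to-noise across triplicate slides.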 Particulars: higher = more signal.
Experiment [4] in a line: small molecules captured by biotinylated probe aFGF10 – biochemical, small-molecule microarray, fluorescence 635/667, stem cell growth factor project, primary screen (AID 1071).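 Also: score merges 667 nm spot intensity and signal to noise from triplicate slides.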 The following applies: higher = more signal.
Experiment [5] deals with Neurogenic locus notch homolog protein 2 (Homo sapiens) (UniProt Q04721). The experiment in a line: small molecules binding Notch2 protein – biochemical, small-molecule microarray, 635 nm fluorescence, stem cell growth factors, primary screen (AID 1073). The following applies: higher = more signal.
The target in experiment [6] is Pro-neuregulin-1, membrane-bound isoform (Homo sapiens) (UniProt Q02297). Put plainly: small molecules binding neuregulin-1 protein – biochemical, small-molecule microarray, fluorescence 635/667, psychiatric disease protein project, primary screen (AID 1075).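 Also: score combines 667 nm spot fluorescence with signal to noise.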 The following applies: NRG1 binding, 635 nm fluorescence, higher = more signal.
Pro-neuregulin-1, membrane-bound isoform (Homo sapiens), sequence (Q02297 whole entry, looked up, the tested form may be a part, canonical isoform): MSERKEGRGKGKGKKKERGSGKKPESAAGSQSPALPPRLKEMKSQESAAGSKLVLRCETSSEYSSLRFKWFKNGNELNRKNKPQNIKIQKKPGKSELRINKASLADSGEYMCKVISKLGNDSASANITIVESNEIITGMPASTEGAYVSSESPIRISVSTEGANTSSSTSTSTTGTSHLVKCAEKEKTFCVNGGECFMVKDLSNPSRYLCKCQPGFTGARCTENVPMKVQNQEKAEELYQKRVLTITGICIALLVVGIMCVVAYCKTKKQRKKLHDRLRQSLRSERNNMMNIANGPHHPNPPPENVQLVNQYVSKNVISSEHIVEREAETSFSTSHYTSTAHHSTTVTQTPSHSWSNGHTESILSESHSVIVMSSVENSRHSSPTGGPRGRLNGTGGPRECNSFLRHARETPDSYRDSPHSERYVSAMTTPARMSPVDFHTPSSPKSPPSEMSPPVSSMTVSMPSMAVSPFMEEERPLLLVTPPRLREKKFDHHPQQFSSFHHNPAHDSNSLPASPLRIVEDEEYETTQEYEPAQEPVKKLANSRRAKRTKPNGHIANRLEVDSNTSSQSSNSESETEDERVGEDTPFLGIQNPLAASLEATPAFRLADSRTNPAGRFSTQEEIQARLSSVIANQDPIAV
The test system of experiment [7] is Neuregulin-1 EGF-like domain. Put plainly: small molecules binding NRG1 EGF domain – biochemical, small-molecule microarray, 635 nm fluorescence, primary screen (AID 1081).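 Also: binding of the protein to compounds printed on small-molecule microarray slides.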 Particulars: higher = more signal.
Experiment [8] is described as follows: FRG1 expression reporter modulators in myotubes – cell-based, C2C12 myotubes, firefly/Renilla luciferase, luminescence, FRG1 inhibition for FSHD, primary screen (AID 1084). Particulars: FRG1 promoter luciferase, higher = more signal, called active from +8 up or from −8 down.
Experiment [9] can be described thus: small molecules captured by biotinylated probe aFST – biochemical, small-molecule microarray, fluorescence 635/667, stem cell growth factor project, primary screen (AID 1086).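 Also: score merges 667 nm fluorescence with signal-to-noise of each printed compound spot.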 The following applies: higher = more signal.
A short description of experiment [10]: binders of probe aHhip on microarray, primary screen, stem cell growth factor project, biochemical, small-molecule microarray, fluorescence 635/667 (AID 1087).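 Also: score merges spot fluorescence at 667nm with spot signal to noise ratio.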 Particulars: higher = more signal.
Experiment [11] has as its system PRMT1 (protein arginine N-methyltransferase 1). The experiment in a line: small molecules binding arginine methyltransferase PRMT1 – biochemical, small-molecule microarray, 635 nm fluorescence, primary screen (AID 1088).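 Also: binding of Prmt1 protein to compounds spotted on small-molecule microarray slides.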 The following applies: higher = more signal.
Experiment [12] can be described thus: growth effects on S. cerevisiae YJM789 – YJM789 clinical isolate, OD600, 24 h, basal, primary screen (AID 1089).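 Also: growth of clinical yeast isolate S. cerevisiae YJM 789 seeded 1000 cells per well; test concentration not given here.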 Particulars: higher = more signal, called active from +8 up or from −8 down.
A short description of experiment [13]: S. pombe growth modifiers, basal conditions – strain 972, OD600, 24 h, no modulator, primary screen (AID 1090).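 Also: basal condition with compound alone and no growth modifier present; test concentration not given here.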 Particulars: S. pombe 972 growth, higher = more signal, called active from +8 up or from −8 down.
The nature of experiment [14]: budding yeast growth modifiers under rapamycin – strain BY4716, OD600, 96 h, primary screen (AID 1091). Also: test concentration not given here. Particulars: S. cerevisiae BY4716 + rapamycin, higher = more signal, called active from +8 up or from −8 down.
Experiment [15] has as its target Torsin-1A-interacting protein 2 (Homo sapiens) (UniProt Q8NFQ8). The experiment in a line: small molecules binding lysate-expressed LULL1 – cell lysate, human LULL1 lysate, 635/667 nm fluorescence, primary screen (AID 1092).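 Also: probe is lysate of COS7 cells overexpressing human LULL1; score merges per-feature 667 nm fluorescence with signal-to-noise.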 Particulars: small-molecule microarray, hLULL1 lysate binding, 635 nm fluorescence; higher = more signal.
Experiment [16] is described as follows: optical density change of DRC41 E. coli – strain DRC41, OD650, 24 h, E. coli filamentation project, primary screen (AID 1093).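 Also: MC1000 strain lacking acrAB efflux and sulA so SOS filamentation is blocked; test concentration not given here.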 Particulars: E. coli DRC41 growth, higher = more signal, called active from +8 up or from −8 down.
Experiment [17] can be described thus: probe aLefty2 binding to arrayed compounds – biochemical, biotinylated probe, 635/667 nm fluorescence, primary screen (AID 1094).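 Also: score merges spot fluorescence near 667 nm with spot signal-to-noise ratio.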 Particulars: small-molecule microarray, higher = more signal.
For experiment [18], the system named is Noggin (protein binding on small-molecule microarray). The experiment in a line: small molecules binding Noggin protein – biochemical, 635/667 nm fluorescence, primary screen (AID 1095).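 Also: score merges 667 nm feature fluorescence with signal to noise over triplicate slides.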 The following applies: 635 nm fluorescence, higher = more signal.
In experiment [19] the target is Neurogenic locus notch homolog protein 3 (Homo sapiens) (UniProt Q9UM47). The experiment in a line: small molecules binding NOTCH3 protein – biochemical, 635/667 nm fluorescence, primary screen (AID 1096). Particulars: small-molecule microarray, 635 nm fluorescence, higher = more signal.
Neurogenic locus notch homolog protein 3 (Homo sapiens), sequence (Q9UM47 whole entry, looked up): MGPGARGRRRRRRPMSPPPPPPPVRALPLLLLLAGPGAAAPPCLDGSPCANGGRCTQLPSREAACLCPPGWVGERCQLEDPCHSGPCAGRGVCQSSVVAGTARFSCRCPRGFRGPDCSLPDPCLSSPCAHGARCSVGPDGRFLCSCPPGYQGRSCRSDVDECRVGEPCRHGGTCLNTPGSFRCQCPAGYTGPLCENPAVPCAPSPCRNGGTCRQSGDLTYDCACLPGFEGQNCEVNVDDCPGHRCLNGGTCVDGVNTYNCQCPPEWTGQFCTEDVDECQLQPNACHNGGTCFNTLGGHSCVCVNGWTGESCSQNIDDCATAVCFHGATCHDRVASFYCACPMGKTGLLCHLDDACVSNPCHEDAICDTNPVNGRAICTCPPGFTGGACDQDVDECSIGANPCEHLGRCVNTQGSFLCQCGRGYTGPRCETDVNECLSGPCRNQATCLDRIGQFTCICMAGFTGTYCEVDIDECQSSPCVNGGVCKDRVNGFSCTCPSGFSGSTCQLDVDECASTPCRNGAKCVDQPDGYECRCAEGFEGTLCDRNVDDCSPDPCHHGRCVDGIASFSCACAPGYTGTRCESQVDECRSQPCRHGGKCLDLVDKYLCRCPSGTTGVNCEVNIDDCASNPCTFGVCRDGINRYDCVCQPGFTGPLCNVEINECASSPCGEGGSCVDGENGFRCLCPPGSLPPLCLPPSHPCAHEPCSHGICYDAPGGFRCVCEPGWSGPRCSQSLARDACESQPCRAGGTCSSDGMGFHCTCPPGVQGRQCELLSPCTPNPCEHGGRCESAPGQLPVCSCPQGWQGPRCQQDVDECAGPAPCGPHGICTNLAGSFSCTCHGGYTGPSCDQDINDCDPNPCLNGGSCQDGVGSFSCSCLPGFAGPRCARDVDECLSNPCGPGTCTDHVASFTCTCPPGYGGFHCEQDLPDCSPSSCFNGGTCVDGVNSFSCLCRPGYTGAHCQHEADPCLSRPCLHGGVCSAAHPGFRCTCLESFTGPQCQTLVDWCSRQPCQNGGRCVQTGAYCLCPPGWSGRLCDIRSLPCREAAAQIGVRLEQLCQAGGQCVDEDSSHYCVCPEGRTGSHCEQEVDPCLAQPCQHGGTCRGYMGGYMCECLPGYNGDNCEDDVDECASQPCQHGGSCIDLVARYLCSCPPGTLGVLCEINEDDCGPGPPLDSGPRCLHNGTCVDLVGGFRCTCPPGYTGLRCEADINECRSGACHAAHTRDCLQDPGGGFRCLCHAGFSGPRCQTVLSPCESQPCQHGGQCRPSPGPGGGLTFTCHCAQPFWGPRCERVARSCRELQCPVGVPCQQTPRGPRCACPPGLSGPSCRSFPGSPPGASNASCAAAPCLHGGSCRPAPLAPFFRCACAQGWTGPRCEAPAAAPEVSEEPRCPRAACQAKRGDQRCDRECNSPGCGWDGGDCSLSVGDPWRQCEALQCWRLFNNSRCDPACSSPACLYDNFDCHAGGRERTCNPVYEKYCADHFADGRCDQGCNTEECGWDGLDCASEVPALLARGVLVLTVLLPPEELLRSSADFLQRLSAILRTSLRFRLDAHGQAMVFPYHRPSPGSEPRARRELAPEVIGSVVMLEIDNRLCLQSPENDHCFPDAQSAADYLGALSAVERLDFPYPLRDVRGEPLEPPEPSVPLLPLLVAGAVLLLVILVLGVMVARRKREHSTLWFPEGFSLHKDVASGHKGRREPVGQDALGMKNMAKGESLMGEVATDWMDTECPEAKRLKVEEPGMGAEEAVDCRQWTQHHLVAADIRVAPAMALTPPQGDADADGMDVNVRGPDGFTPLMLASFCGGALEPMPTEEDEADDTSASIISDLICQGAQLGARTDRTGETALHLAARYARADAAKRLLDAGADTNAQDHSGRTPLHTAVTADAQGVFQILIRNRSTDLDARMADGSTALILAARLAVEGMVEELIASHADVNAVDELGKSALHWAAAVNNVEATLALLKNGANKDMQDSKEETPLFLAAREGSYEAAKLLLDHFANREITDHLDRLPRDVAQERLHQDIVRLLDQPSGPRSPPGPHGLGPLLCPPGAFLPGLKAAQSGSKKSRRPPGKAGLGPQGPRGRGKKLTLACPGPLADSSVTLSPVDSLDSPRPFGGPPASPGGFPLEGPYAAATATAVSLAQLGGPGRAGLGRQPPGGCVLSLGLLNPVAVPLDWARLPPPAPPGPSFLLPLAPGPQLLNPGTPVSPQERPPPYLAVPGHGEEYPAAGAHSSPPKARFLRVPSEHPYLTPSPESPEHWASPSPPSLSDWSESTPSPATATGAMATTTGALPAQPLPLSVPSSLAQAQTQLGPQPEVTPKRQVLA
A short description of experiment [20]: probe aEGFR binding to arrayed compounds – biochemical, biotinylated probe, 635/667 nm fluorescence, primary screen (AID 1097).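 Also: probe is a biotinylated anti-EGFR antibody binding compounds printed on slides; score combines fluorescence near 667 nm and signal to noise of each spot.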 Particulars: small-molecule microarray, higher = more signal.

SMILES strings stand for the structures. Active and inactive are the calls of the source.

Torsin-1A-interacting protein 2 (Homo sapiens), sequence (Q8NFQ8 whole entry, looked up): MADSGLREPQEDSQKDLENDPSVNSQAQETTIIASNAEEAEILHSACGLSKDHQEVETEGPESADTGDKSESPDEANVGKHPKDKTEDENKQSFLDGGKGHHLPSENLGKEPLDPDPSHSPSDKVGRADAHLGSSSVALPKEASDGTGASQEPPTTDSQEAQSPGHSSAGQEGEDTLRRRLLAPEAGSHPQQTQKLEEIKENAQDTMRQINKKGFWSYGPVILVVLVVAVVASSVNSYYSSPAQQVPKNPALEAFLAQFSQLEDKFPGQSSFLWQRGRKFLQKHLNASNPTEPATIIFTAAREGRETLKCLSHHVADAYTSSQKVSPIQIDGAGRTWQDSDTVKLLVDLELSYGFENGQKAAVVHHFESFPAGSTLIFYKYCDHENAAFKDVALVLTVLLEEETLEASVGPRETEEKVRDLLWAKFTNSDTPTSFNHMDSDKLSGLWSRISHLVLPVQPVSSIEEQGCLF

Regarding `COCCOC(=O)N1C(=O)[C@@]2(c3cc(C#CCC(C(=O)OC)C(=O)OC)ccc31)[C@H](c1ccccc1OCCO)N1[C@H](c3ccccc3)[C@H](c3ccccc3)OC(=O)[C@H]1[C@@H]2C(=O)N1CCN(c2ncccn2)CC1`, the composite z-score in experiment [1] is -0.266; in experiment [2], 0.273; in experiment [3] it was 0.137; in experiment [4], 0.432; in [5], 0.986; in [6] it was 1.32. Besides, the composite z-score in experiment [7] is 1.2; in experiment [9], 0.74; in [10], 0.03; in [11], 1.54; in experiment [15], 3.09; in [17], -0.0557. For the same compound, the figures for the composite z-score in experiment [18], in [19] and in experiment [20] were 1.28, 1.08 and 0.032, respectively. Moreover, the z-score in experiment [8] was -0.796 (inactive); in [12], 2.01 (inactive); in experiment [13], 2.65 (inactive); in experiment [14], 7.01 (inactive); in experiment [16], 0.998 (inactive).
With `C=C[C@H](C)[C@@H](OC(=O)Nc1ccc(OC)cc1)c1ccc(O)c2ccccc12`, the composite z-score in [1] was 0.358; in experiment [2], 0.357; in experiment [3] it was -0.142; in experiment [4], -0.225; in experiment [5], -1.53; in [6] it was 0.3. Besides, the composite z-score in experiment [7] is 1.27; in experiment [9] it was -0.344; in [10], -0.37; in experiment [11], 0.0444; in experiment [15] it was 1.63; in experiment [17], -0.266. Also, the composite z-score in experiment [18] is 0.823; in [19], 0.0291; in experiment [20] it was -0.275. Also, the z-score was 4.09 (inactive) in experiment [8]; -24.6 (active) in experiment [12]; -20.8 (active) in experiment [13]; -3.58 (inactive) in experiment [14]; 0.431 (inactive) in [16].
For the compound `C=C[C@H](OC)[C@@H](OC(=O)Nc1ccc(OC)cc1)c1ccc(O)c(F)c1`, the composite z-score is 0.348 in [1]; 0.242 in [2]; -0.175 in [3]; -0.827 in experiment [4]; -1.31 in experiment [5]; 1.11 in experiment [6]. For the same compound, the composite z-score was 0.804 in [7]; -0.922 in experiment [9]; -0.0994 in [10]; 0.148 in [11]; 1.89 in experiment [15]; -0.21 in experiment [17]. For the same compound, the composite z-score in experiment [18] was -0.932; in [19] it was -0.363; in experiment [20], -0.335. Also, the z-score is 2.95 (inactive) in [8]; 0.337 (inactive) in experiment [12]; -1.18 (inactive) in experiment [13]; 1.3 (inactive) in experiment [14]; 0.512 (inactive) in experiment [16].
With `COc1cc(COC(C)=O)ccc1OC(C)=O`, the composite z-score is 0.299 in [1]; -0.0075 in [2]; 0.188 in experiment [3]; 0.209 in experiment [4]; 0.137 in experiment [5]; 0.14 in [6]. For the same compound, the composite z-score in [7] was -0.464; in experiment [9] it was 0.408; in experiment [10] it was 0.318; in experiment [11], 0.491; in experiment [15], 0.418; in [17] it was 1.07. Also, the figures for the composite z-score in [18], in [19] and in experiment [20] were 0.373, 0.279 and 0.643, respectively. The z-score in experiment [8] was -0.681 (inactive); in [12] it was -2.59 (inactive); in experiment [13], -3.73 (inactive); in experiment [14], -0.724 (inactive); in experiment [16] it was 3.13 (inactive).
As to `COCCOC(=O)N1C(=O)[C@@]2(c3cc(C#CCNC(N)=O)ccc31)[C@H](C(=O)N1CCN(c3ncccn3)CC1)[C@H]1C(=O)O[C@H](c3ccccc3)[C@H](c3ccccc3)N1[C@@H]2c1ccc(OCCO)cc1`, the composite z-score in experiment [1] stood at 0.0392; in [2], 0.382; in experiment [3] it was 0.0465; in [4], 0.719; in experiment [5], 0.795; in [6] it was 0.821. Besides, the composite z-score was found to be 0.87 in [7]; 0.601 in experiment [9]; 0.0939 in experiment [10]; 1.57 in [11]; 2.34 in [15]; 0.0158 in [17]. For the same compound, the composite z-score is 0.707 in [18], 1.1 in experiment [19] and -0.0271 in [20]. For the same compound, the z-score in experiment [8] was 0.0006 (inactive); in experiment [12], 1.51 (inactive); in experiment [13], 0.383 (inactive); in experiment [14], 4.36 (inactive); in [16], -0.351 (inactive).
